ELG1 DNA repair = blocks ELG1-dependent DNA repair in HEK293T cells | 330,000 tested, 2.3% active | Potency, µM (series often up to 46.1 µM), without a hit: at the highest dose activity change, negative = inhibition, hits mostly inhibitors | HEK293T ELG1-luciferase reporter, luminescence, 16 h; DNA damage induced by 5-fluorouridine | AID 504467; also: % is scaled to controls: 0 for no effect and ±100 for the full control effect; nearly all actives have a fitted effect of over 55% in size
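Overnight (16 hr) co-exposure of 2,000 cells/well to 5-fluorouridine and compound at 37 °C preceded detection. Luciferase was quantified via ONE-Glo luminescence; loss of signal denotes inhibition.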
Rab9 prom act = activates the Rab9 promoter. Huh7 Rab9 promoter-luciferase reporter, luminescence, 24 h. Potency, µM (highest dose often 9.22 µM), inactives show at the top dose activation, negative = inhibition, usual class: activators. 320,000 tested, 2.8% active; also: % of control where 0% means no effect; nearly all actives have a fitted effect of over 60% in size
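Rab9 promoter-driven luciferase in stably transfected Huh7 cells; 1500 cells/well rested 2 h, exposed to compound in DMSO for 24 h at 37 °C, 5% CO2. Luminescence read 10 min after adding luciferase reagent at ambient temperature.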
FLuc modulator = inhibits or activates purified firefly luciferase, miR-21 counter-screen | 360,000 tested, 6.9% active | P08659 | AID 588342 | Potency, µM (top dose mostly 57.5 µM), for inactives: at the top dose activity change, negative = inhibition, actives largely listed as inhibitors | purified FLuc, Km substrates, luminescence inhibition;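 also: plate controls were vehicle for no effect and reference inhibitor for full effect; nearly all actives have a fitted effect of over 55% in size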
Target sequence (P08659 whole entry, looked up): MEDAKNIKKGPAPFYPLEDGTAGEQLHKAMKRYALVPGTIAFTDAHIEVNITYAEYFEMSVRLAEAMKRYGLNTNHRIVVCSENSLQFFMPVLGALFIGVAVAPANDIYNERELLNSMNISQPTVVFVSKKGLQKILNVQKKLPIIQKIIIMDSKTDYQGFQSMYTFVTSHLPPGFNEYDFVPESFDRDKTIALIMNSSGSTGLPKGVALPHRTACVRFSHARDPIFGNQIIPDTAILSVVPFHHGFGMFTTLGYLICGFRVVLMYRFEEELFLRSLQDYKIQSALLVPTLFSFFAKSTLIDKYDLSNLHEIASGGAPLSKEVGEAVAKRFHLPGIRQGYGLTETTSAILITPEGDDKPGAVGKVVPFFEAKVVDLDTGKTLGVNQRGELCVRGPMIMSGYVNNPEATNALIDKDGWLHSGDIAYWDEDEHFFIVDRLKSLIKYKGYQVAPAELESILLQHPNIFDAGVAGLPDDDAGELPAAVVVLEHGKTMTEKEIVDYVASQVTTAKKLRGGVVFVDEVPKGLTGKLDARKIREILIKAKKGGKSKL
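Biochemical qHTS of compounds, final roughly 60 µM downward over six points, against 10 nM purified firefly luciferase using Km concentrations of substrates (10 uM D-luciferin, 10 uM ATP) in Tris acetate pH 7.5 buffer; luminescence output.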
ELG1 genotoxic = genotoxicity induction in ELG1-luciferase HEK293T cells; HEK293T ELG1-luciferase reporter, luminescence, 16 h; Potency, µM (highest dose often 46 µM), for the others: at the highest dose activity change, positive = activation, actives largely listed as activators; 330,000 tested, 1.3% active; AID 504466; also: % of control where 0% means no effect; nearly all actives have a fitted effect of over 60% in size
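Step 1: seed 2,000 HEK293T ELG1-luciferase cells per well. Step 2: add compound or DMSO, incubate 16 hr at 37 °C. Step 3: ONE-Glo, 30 min at room temperature, read luminescence.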
NPC1 promoter act = NPC1 promoter activation; Huh7 NPC1 promoter luciferase reporter, 24 h; Potency, µM (doses to about 9.22 µM), without a hit: top-dose activation, hits mostly activators; 320,000 tested, 2.4% active; also: % of control where 0% means no effect; nearly all actives have a fitted effect of over 60% in size
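Stably transfected Huh7 (NPC1 promoter→luciferase), 1500 cells/well in Opti-MEM + 10% FBS, 2 h settle, then compound 24 h at 37 °C. Luminescence after 10 min with Amplite reagent.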
SMN2 splice up = increases expression of the SMN2 splice variant; HEK293 SMN2-luciferase splicing reporter, luminescence, 30-36 h; Potency, µM (highest dose often 46.1 µM), without a hit: at the top dose activity change, positive = activation, most hits filed as activators; 210,000 tested, 2.8% active; also: % of control where 0% means no effect; nearly all actives have a fitted effect of over 55% in size
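HEK293 cells carry an SMN2 […]–luciferase reporter in which exon 7 inclusion puts luciferase in frame. Cells were plated 10-12 h before compound addition, then incubated 30-36 h at 37C. ONE-Glo luminescence was read; sodium butyrate at 4.5 mM final served as control.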
Starred values were filed as active, the others as inactive; ? = inconclusive; nt = not tested or not shown; [ ] = remark or other dose. Most compounds without a hit are left out; they make up all but 9.2% or so of the library. Calls follow the shape of the dose curve; as a rule, active = well fitted curve in the direction sought with a large enough effect; inconclusive = small, poorly fitted or top-dose-only effect, or another doubt; inactive = no such curve, though single readings can be large; an effect the other way counts as inactive or inconclusive. Potency is read from the fitted curve at half-maximal effect.

SMILES	ELG1 DNA repair	Rab9 prom act	FLuc modulator	ELG1 genotoxic	NPC1 promoter act	SMN2 splice up
O=C1/C(=C/c2ccc([N+](=O)[O-])cc2)C=C(c2ccccc2)N1c1ccccc1	0%	1%	0%	3%	2%	nt
Cc1cnc(NC(=O)CSc2ccc(Cl)cc2)s1	-10%	-2%	?	-2%	-3%	-11%
COCCNC(=O)C(=O)Nc1ccc(Br)cc1	?	?	?	?	?	11µM*
CCOC(=O)c1c(C)oc2nc(C)nc(NCCc3ccc(OCC)cc3)c12	nt	nt	2%	nt	nt	nt
CN(C)c1ccc(/C=N/OC(=O)Nc2ccccc2)cc1	?	0.45µM*	1.1µM*	?	0.71µM*	nt
O=C(N/N=C/c1cccnc1)c1cccc(F)c1	?	3%	?	7%	5%	nt
COc1ccc([C@H]2CC(=O)C=C(c3cccc4c3sc3ccccc34)C2)cc1OC	8.2µM*	-2%	6%	0%	2%	nt
S=c1[nH]nc(-c2cc3ccccc3o2)n1Cc1ccccc1	0%	1%	-2%	1%	-1%	-41%
Cc1cc(-n2nnc3ccccc32)nc2ccccc12	?	-3%	-10%	9%	2%	0.22µM*
c1ccc(-c2ccc3[nH]ccc3c2)cc1	?	-2%	?	?	?	nt
COc1ccc(/C=N/n2c(-c3ccco3)nc3ccccc3c2=O)cc1	?	-1%	-15%	2%	2%	-32%
CCn1c(C)csc1=NC(=O)c1ccccc1	?	?	19µM*	7%	17%	-10%
O=C1c2ccc3c4c(ccc(c24)C(=O)N1c1cccc(O)c1)CC3	13%	-4%	1%	2%	-6%	4%
CCOc1ccccc1CNC(=O)c1cn(-c2ccc(OC)cc2)c(=O)c2ccccc12	nt	nt	9.5µM*	nt	nt	nt
O=C(CSc1nc2ccccc2s1)N1CCN(C(=O)c2ccco2)CC1	-18%	12%	-4%	2%	16%	-7%
O=C(NNc1nc(-c2ccc(Br)cc2)cs1)c1ccco1	?	?	8.5µM*	?	15%	-27%
O=C(Nc1nc(-c2ccccc2)cs1)C1COc2ccccc2O1 (stereo not drawn)	12%	-1%	1%[2.3 µM]	0%	1%	21%
COc1ccccc1/C=C1/C(=O)N(c2ccccc2)N=C1C	7%	0%	27µM*	0%	-1%	nt
Cc1onc(-c2ccccc2Cl)c1C(=O)Nc1ccc(-c2cn3cccnc3n2)cc1	13µM*	11%	-10%	-8%	-3%	-19%
Cn1cc(CN2CCN(Cc3ccccc3)CC2)c(-c2cccc(Cl)c2)n1	7%	-2%	5%	0%	-5%	nt
CCOC(=O)c1[nH]c(C)c(C(=O)c2ccc(C)cc2)c1C	?	-10%	?	21µM*	-9%	4%
CC(C)(C)c1ccc(C(=O)c2cn[nH]c2-c2ccccc2O)cc1	?	?	11µM*	12%	?	nt
CCCCC/C=C\C/C=C\CCCCCCCC(=O)NCCCC(=O)O	nt	nt	nt	nt	nt	3%
CC1CCN(c2ccc3nnc(CCC(=O)Nc4ccc(F)cc4)n3n2)CC1	-1%	-2%	0%	-3%	-5%	nt
O=C(/C=C1\NCC2c3ccccc3CCN2C1=O)c1ccccc1 (stereo not drawn)	10%	3.5µM*	1.2µM*	-2%	4µM*	2.8µM*
SMILES	ELG1 DNA repair	Rab9 prom act	FLuc modulator	ELG1 genotoxic	NPC1 promoter act	SMN2 splice up
Cc1nc2ccc(NC(=O)c3ccco3)cc2s1	?	2.8µM*	?	?	?	nt
O=C(c1cnccn1)N1CCC2(CCCN(c3ccccc3)C2)CC1	nt	nt	nt	nt	nt	-13%
CCOC(=O)Cc1csc(NC(=S)NC(=O)c2ccccc2Br)n1	?	-2%	21µM*	4%	-4%	nt
Cc1occc1-c1nc(-c2ccccn2)no1	?	1.6µM*	4.8µM*	?	?	11µM*
Cc1ccc(NC(=O)OCCN2CCN(Cc3ccccc3)CCC2=O)cc1	-17%	-3%	1%	-1%	-1%	-28%
CS/C(N)=N/C(=S)Nc1cccc(Cl)c1	?	?	19µM*	9%	?	nt
CC(=O)c1ccc(NC(=O)CC2Nc3cccc4cccc(c34)NC2=O)cc1 (stereo not drawn)	21µM*	-2%	-20%	-10%	-4%	-2%
COc1ccc(-n2c(C)c([N+](=O)[O-])c3ccc(O)c(CN4CCCCC4)c32)cc1	10µM*	-5%	0%	-17%	2%	-6%
COC(=O)C1CC1C(NC(=O)[C@@H]1CCCN1)c1ccccc1 (stereo partly drawn)	nt	nt	nt	nt	nt	-1%
CSc1ccc(/C=N/NC(=O)c2ccccc2Cl)cc1	?	?	15µM*	?	11%	30%
CC(C)(C)NC(=O)CSc1nc2ccc(NC(=O)CSc3nnc(N)s3)cc2s1	16µM*	-3%	12µM*	-1%	-5%	-24%
CCN(CC)c1ccc(/C=N/NC(=O)c2ccco2)c(O)c1	?	-17%	5.4µM*	23µM*	-5%	nt
CCn1nc(C)c(/C=N\NC(=O)c2ccc3c(c2)OCO3)c1C	?	3%	24µM*	15%	5%	19%
O=C(CCS(=O)(=O)c1cc(Br)cc2c1N(C(=O)C1CC1)CC2)N1CCN(c2ccccc2)CC1	nt	nt	-10%	nt	nt	-5%
Cc1ccc(C)c(N2CCN(C(=O)C34CC5CC(C3)CC(n3nnc(C)n3)(C5)C4)CC2)c1	21µM*	-16%	2%	-11%	-13%	nt

Source: PubChem BioAssay (National Center for Advancing Translational Sciences (NCATS))
